The source of these data is PubChem BioAssay (NCATS).

Results filed as inconclusive are left out. Values without a mark were called inactive. Calls of active or inactive are those of the source. The call rests on the fitted dose curve; in most records, active means well fitted curve in the direction sought with a large enough effect; inconclusive means small, poorly fitted or top-dose-only effect, or another doubt; inactive means no such curve, though single readings can be large; an effect the other way counts as inactive or inconclusive.

Assay [1] is described as follows: Quantitative High-Throughput drug screen in 47 multiple myeloma cell lines against the NCATS MIPE library collection: KMS12PE_JCRB cell viability assay (AID 1918972). Further: nearly all actives have a fitted effect of over 30% in size. The method in brief: (§1)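 qHTS of the MIPE 4.0 collection: 500 myeloma cells/well, 48 h drug exposure at 37C in 5% CO2, then CellTiter-Glo for 5 min at room temperature before luminescence reading.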

Assay [2] is described as follows: Quantitative High-Throughput drug screen in 47 multiple myeloma cell lines against the NCATS MIPE library collection: KMS26_JCRB cell viability assay (AID 1918975). Further: nearly all actives have a fitted effect of over 45% in size. The method in brief:
as §1

Assay [3] is described as follows: Quantitative High-Throughput drug screen in 47 multiple myeloma cell lines against the NCATS MIPE library collection: MMM1_PLB cell viability assay (AID 1918976). Further: nearly all actives have a fitted effect of over 35% in size. The method in brief:
(§2)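 Viability after 48 h drug exposure was measured as ATP-dependent luminescence. Cells, 500 per well, sat at 37 °C under 5% CO2; DMSO wells set 100%, media-only wells 0%.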

Assay [4] is described as follows: Quantitative High-Throughput drug screen in 47 multiple myeloma cell lines against the NCATS MIPE library collection: MOLP8_DSMZ cell viability assay (AID 1918977). Further: nearly all actives have a fitted effect of over 45% in size. The method in brief: as §2
A short description of assay [5]: Quantitative High-Throughput drug screen in 47 multiple myeloma cell lines against the NCATS MIPE library collection: MM1S_ATCC cell viability assay (AID 1918980). Further: nearly all actives have a fitted effect of over 45% in size. A digest of the protocol: as §2
A short description of assay [6]: Quantitative High-Throughput drug screen in 47 multiple myeloma cell lines against the NCATS MIPE library collection: MM1R_ATCC cell viability assay (AID 1918981). Further: nearly all actives have a fitted effect of over 35% in size. A digest of the protocol:
as §2

Assay [7] in a line: Quantitative High-Throughput drug screen in 47 multiple myeloma cell lines against the NCATS MIPE library collection: LP1_DSMZ cell viability assay (AID 1918982). Further: nearly all actives have a fitted effect of over 35% in size. The method in brief:
as §2

The nature of assay [8]: Quantitative High-Throughput drug screen in 47 multiple myeloma cell lines against the NCATS MIPE library collection: KMS28PE_JCRB cell viability assay (AID 1918983). Further: nearly all actives have a fitted effect of over 35% in size. A digest of the protocol:
as §2

The nature of assay [9]: Quantitative High-Throughput drug screen in 47 multiple myeloma cell lines against the NCATS MIPE library collection: KMS34_JCRB cell viability assay (AID 1918985). Further: nearly all actives have a fitted effect of over 40% in size. A digest of the protocol:
as §2

Assay [10] is described as follows: Quantitative High-Throughput drug screen in 47 multiple myeloma cell lines against the NCATS MIPE library collection: OCIMY7_PLB cell viability assay (AID 1918987). Further: nearly all actives have a fitted effect of over 65% in size. A digest of the protocol: as §2
Assay [11] can be described thus: Quantitative High-Throughput drug screen in 47 multiple myeloma cell lines against the NCATS MIPE library collection: OCIMY5_PLB cell viability assay (AID 1918988). Further: nearly all actives have a fitted effect of over 65% in size. A digest of the protocol:
as §2

The nature of assay [12]: Quantitative High-Throughput drug screen in 47 multiple myeloma cell lines against the NCATS MIPE library collection: U266_ATCC cell viability assay (AID 1919864). Further: nearly all actives have a fitted effect of over 35% in size. The method in brief:
as §2

Assay [13] in a line: Quantitative High-Throughput drug screen in 47 multiple myeloma cell lines against the NCATS MIPE library collection: KMS20_JCRB cell viability assay (AID 1918973). Further: nearly all actives have a fitted effect of over 45% in size. The method in brief: (§3)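 Viability readout: CellTiter-Glo luminescence following 5 min room-temperature incubation with reagent. Prior exposure: 48 h, 37C, humidified 5% CO2, 500 cells per well.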
The nature of assay [14]: Quantitative High-Throughput drug screen in 47 multiple myeloma cell lines against the NCATS MIPE library collection: KMS21BM_JCRB cell viability assay (AID 1918974). As to conditions: ATP luminescence, 48 h; viability: at 45.8 µM (top of the series). A digest of the protocol:
as §3

The nature of assay [15]: Quantitative High-Throughput drug screen in 47 multiple myeloma cell lines against the NCATS MIPE library collection: OCIMY1_PLB cell viability assay (AID 1918979). Further: nearly all actives have a fitted effect of over 35% in size. A digest of the protocol: as §2
Assay [16] can be described thus: Quantitative High-Throughput drug screen in 47 multiple myeloma cell lines against the NCATS MIPE library collection: OPM1_PLB cell viability assay (AID 1918989). Further: nearly all actives have a fitted effect of over 40% in size. The method in brief:
as §2

A short description of assay [17]: Quantitative High-Throughput drug screen in 47 multiple myeloma cell lines against the NCATS MIPE library collection: XG6_PLB cell viability assay (AID 1919865). Further: nearly all actives have a fitted effect of over 40% in size. A digest of the protocol: as §2
Assay [18] in a line: Quantitative High-Throughput drug screen in 47 multiple myeloma cell lines against the NCATS MIPE library collection: L363_DSMZ cell viability assay (AID 1918984). Further: nearly all actives have a fitted effect of over 40% in size. A digest of the protocol:
as §2

Assay [19] in a line: Quantitative High-Throughput drug screen in 47 multiple myeloma cell lines against the NCATS MIPE library collection: NCIH929_DSMZ cell viability assay (AID 1918978). Further: nearly all actives have a fitted effect of over 35% in size. The method in brief:
as §2

A short description of assay [20]: Quantitative High-Throughput drug screen in 47 multiple myeloma cell lines against the NCATS MIPE library collection: SKMM1_PLB cell viability assay (AID 1919863). Further: nearly all actives have a fitted effect of over 35% in size. The following applies: SKMM1 myeloma viability, CellTiter-Glo ATP, 48 h; viability: hits give low values. The method in brief: as §2
Potency means the concentration at half of the fitted maximal effect.

As for `C[C@@]12OC(=O)[C@]1([C@@H](O)[C@@H]1C=CCCC1)NC(=O)[C@H]2CCCl`, the Potency in assay [1] was 0.0187 µM (active); in assay [2] it was 0.0105 µM (active); in assay [3] it was 0.132 µM (active); in assay [4], 0.0053 µM (active); in [5] it was 0.0053 µM (active); in assay [6], 0.0037 µM (active). Further, the Potency in [7] was 0.0166 µM (active); in [8], 0.0083 µM (active); in assay [9], 0.0105 µM (active); in assay [10], 0.001 µM (active); in assay [11], 0.0047 µM (active); in [12], 0.0132 µM (active).

Take `O=c1[nH]c2ccc(Cl)cc2c(N[C@@H]2CN3CCC2CC3)c1-c1nc2ccccc2[nH]1`: the Potency is 0.0833 µM (active) in assay [1]; 0.166 µM (active) in assay [13]; 0.0264 µM (active) in assay [14]; 2.64 µM (active) in [2]; 6.62 µM (active) in [3]; 0.743 µM (active) in assay [4]. For the same molecule, the Potency in assay [15] is 4.69 µM (active); in assay [5] it was 0.0743 µM (active); in assay [6] it was 0.0833 µM (active); in [7] it was 3.32 µM (active); in assay [8] it was 2.35 µM (active); in assay [9] it was 0.0743 µM (active). The Potency is 0.059 µM (active) in assay [10]; 0.0833 µM (active) in [11]; 0.0526 µM (active) in [16]; 5.9 µM (active) in [12]; 0.0372 µM (active) in [17].

Take `Cc1ccccc1-n1c(Cn2cnc3c(N)ncnc32)nc2cccc(C)c2c1=O`: the Potency was 0.264 µM (active) in assay [1]; 0.296 µM (active) in assay [13]; 0.235 µM (active) in [14]; 2.96 µM (active) in [2]; 0.166 µM (active) in [3]; 0.0743 µM (active) in [4]. The Potency in assay [5] is 0.526 µM (active); in assay [6], 0.187 µM (active); in assay [8], 0.296 µM (active); in [9], 0.148 µM (active); in assay [10], 1.32 µM (active); in [11], 1.66 µM (active). Also, the Potency in [16] was 0.332 µM (active); in assay [17], 0.469 µM (active).

On to `O=C1C=CC[C@@H]2[C@H]3CCCN4CCC[C@@H](CN12)[C@@H]34`, for which the Potency result in assay [1], in [13], in assay [15], in [7], in [18] and in [9] was “inactive” each time. The Potency was 20.9 µM (active) in [5], 16.6 µM (active) in assay [8], 2.96 µM (active) in assay [11] and 16.6 µM (active) in [12].

With `CC(C)(O)C=CC(=O)[C@](C)(O)[C@H]1[C@H](O)C[C@]2(C)[C@@H]3CC=C4[C@@H](C=C(O)C(=O)C4(C)C)[C@]3(C)C(=O)C[C@@]12C`, the Potency is 0.0418 µM (active) in [1]; 0.0187 µM (active) in assay [13]; 0.0148 µM (active) in assay [14]; 0.0372 µM (active) in assay [2]; 1.32 µM (active) in assay [3]; 0.0469 µM (active) in assay [4]. Also, the Potency is 0.0469 µM (active) in assay [19]; 0.105 µM (active) in [15]; 0.0418 µM (active) in assay [5]; 0.0372 µM (active) in assay [6]; 0.418 µM (active) in assay [7]; 1.66 µM (active) in assay [8]. For the same molecule, the Potency in assay [18] is 0.0209 µM (active); in assay [9] it was 0.0332 µM (active); in [10], 0.0235 µM (active); in assay [11], 0.0469 µM (active); in assay [12], 0.526 µM (active); in [17] it was 0.0662 µM (active).

For the molecule `CN1[C@H]2CC(O)C[C@H]1[C@H]1O[C@H]12` (some centres undefined), the Potency entry in assay [1] and in assay [18] was “inactive” throughout. Further, the Potency in assay [2] is 16.6 µM (active); in assay [3], 20.9 µM (active); in assay [4], 13.2 µM (active); in assay [19], 2.64 µM (active); in assay [5], 18.7 µM (active); in [6], 16.6 µM (active). Besides, the Potency in [7] was 18.7 µM (active); in assay [8], 20.9 µM (active); in assay [9] it was 18.7 µM (active); in assay [10], 3.32 µM (active); in [11], 18.7 µM (active); in [16] it was 18.7 µM (active). Besides, the Potency in assay [12] was 23.5 µM (active); in assay [17], 7.43 µM (active).

For the molecule `c1ccc(CCCN2CCN(CCOC(c3ccccc3)c3ccccc3)CC2)cc1`, the Potency entry in [1] and in assay [18] was “inactive” in each case. The Potency in [2] was 26.4 µM (active); in [3] it was 18.7 µM (active); in assay [4], 20.9 µM (active); in [19], 23.5 µM (active); in assay [15] it was 23.5 µM (active); in assay [6] it was 23.5 µM (active). The Potency in assay [7] is 20.9 µM (active); in [9] it was 26.4 µM (active); in assay [11], 20.9 µM (active); in assay [12] it was 23.5 µM (active).

Regarding `COc1ccc2c(c1)CN(C)CC2c1ccc(Cl)c(Cl)c1` (centres undefined), the Potency was 23.5 µM (active) in [1]; 4.18 µM (active) in [14]; 16.6 µM (active) in [19]; 0.0833 µM (active) in [5]; 18.7 µM (active) in assay [8]; 13.2 µM (active) in assay [18]. The Potency in [11] was 11.8 µM (active). In assay [15], the Potency entry is “inactive”.

`O=[N+]([O-])c1ncc[nH]1`: the Potency entry in [1], in assay [14], in [2], in assay [19], in assay [5] and in assay [6] was “inactive” throughout. Moreover, the Potency result in [7] and in assay [12] was “inactive” in each case. The Potency was 3.32 µM (active) in assay [3], 0.105 µM (active) in assay [8] and 29.6 µM (active) in assay [11].

Regarding `CC[C@@H]1[C@@H](C)O[C@@](O)([C@@H](C)[C@H](O)[C@H](C)[C@H]2OC(=O)C=CC=C[C@@H](C)[C@@H]([C@@H](C)[C@@H](O)[C@H](C)[C@@]3(O)C[C@H](O[C@H]4C[C@H](O)[C@H](O)[C@H](C)O4)[C@H](CC)[C@@H](C)O3)OC(=O)C=CC=C[C@@H]2C)C[C@H]1O[C@H]1C[C@H](O)[C@H](O)[C@H](C)O1`, the Potency is 0.372 µM (active) in [1]; 0.833 µM (active) in [13]; 0.526 µM (active) in assay [2]; 0.743 µM (active) in [3]; 0.418 µM (active) in [4]; 0.833 µM (active) in assay [15]. For the same molecule, the Potency was 0.469 µM (active) in assay [5]; 0.526 µM (active) in [6]; 0.59 µM (active) in assay [7]; 0.372 µM (active) in assay [8]; 0.372 µM (active) in [18]; 0.935 µM (active) in assay [9]. Besides, the Potency in [10] is 0.662 µM (active); in assay [11], 0.372 µM (active); in assay [20], 0.662 µM (active); in assay [17], 0.469 µM (active).

On to `CCOC(=O)Nc1ccc(NCc2ccc(F)cc2)cc1N`, for which the Potency was 3.32 µM (active) in assay [1]; 18.7 µM (active) in [5]; 10.5 µM (active) in assay [10]; 18.7 µM (active) in assay [16]; 13.2 µM (active) in [12]. The Potency entry in assay [14], in assay [2], in [3], in assay [4], in assay [15] and in assay [6] was “inactive” throughout. The Potency result in [7], in assay [8], in assay [9] and in assay [11] was “inactive” in each case.
